This is a sample that favours compounds with a hit; in the whole collection about 3.4% have one here.
GoLoco inh red: inhibitors of human Gai1-RGS12 GoLoco interaction (red fluorophore); P63096; Gai1:RGS12 GoLoco peptide FP, rhodamine, 10 min; Potency, µM (highest dose often 61.6 µM), without a hit: at the top dose activity, negative = inhibition, usual class: inhibitors; 230,000 compounds, 0.44% hits; AID 880; active = well fitted inhibition curve with a large enough effect, not every such curve was filed as active; inactive = no such curve, though single readings can be large or run the other way; also: nearly all actives have a fitted effect of over 30% in size
Target sequence (P63096 whole entry, looked up): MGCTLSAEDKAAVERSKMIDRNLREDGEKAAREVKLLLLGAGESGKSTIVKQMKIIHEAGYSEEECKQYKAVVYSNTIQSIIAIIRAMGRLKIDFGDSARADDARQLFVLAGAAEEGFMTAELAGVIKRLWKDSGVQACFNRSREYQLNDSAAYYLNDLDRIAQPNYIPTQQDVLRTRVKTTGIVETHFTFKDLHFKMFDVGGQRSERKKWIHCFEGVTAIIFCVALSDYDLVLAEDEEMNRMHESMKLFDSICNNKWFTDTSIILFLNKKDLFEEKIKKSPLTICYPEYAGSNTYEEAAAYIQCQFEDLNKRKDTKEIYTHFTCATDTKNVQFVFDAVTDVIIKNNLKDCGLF
Tau fluor counter: counter-screen for tau fibril formation inhibitors. tau K18 P301L Alexa594 fluorescence, heparin fibrillization. Potency, µM (top dose mostly 57.7 µM), for the others: top-dose activity change, negative = decrease. 280,000 compounds, 0.93% hits; also: nearly all actives have a fitted effect of over 55% in size
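Human tau K18 P301L (15 uM unlabeled, 0.24 uM Alexa 594-labeled) in 100 mM sodium acetate pH 7 with 20 uM heparin, 6 hr at 37 C. ThT 30 uM added, 1 hr ambient; Alexa 594 FP and total fluorescence read at 555/632 nm.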
JMJD2E inh: inhibitors of human JMJD2E histone demethylase. B2RXH2. JMJD2E catalytic domain, FDH-coupled NADH fluorescence (FDH is formaldehyde dehydrogenase). Potency, µM (highest dose often 57.1 µM), for inactives: top-dose activity change, negative = inhibition, usual class: inhibitors. 230,000 compounds, 1.6% hits. AID 2147; active = well fitted inhibition curve with a large enough effect, not every such curve was filed as active; inconclusive = small, poorly fitted or top-dose-only effect, or another doubt; inactive = no such curve, though single readings can be large or run the other way;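 also: 0% = wells with enzyme and -100% = buffer wells without enzyme; nearly all actives have a fitted effect of over 50% in size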
Tau fibril FP: tau fibrillization inhibition (FP) | Potency, µM (titrated, usually from 57.7 µM), for the others: at the highest dose activity, negative = inhibition, actives largely listed as inhibitors | K18 P301L tau heparin fibrillization, Alexa594 FP, 6 h | P10636 | 280,000 compounds, 0.39% hits; also: nearly all actives have a fitted effect of over 55% in size
Target sequence (P10636 561-689 P618L limits assumed): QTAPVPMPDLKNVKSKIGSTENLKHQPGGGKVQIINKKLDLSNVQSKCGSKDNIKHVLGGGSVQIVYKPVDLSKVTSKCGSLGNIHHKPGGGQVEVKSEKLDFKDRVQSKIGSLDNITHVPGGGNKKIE
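Steps: dispense K18 P301L tau (15 uM plus 0.24 uM Alexa 594 tracer, final) in pH 7 sodium acetate; add compound; add heparin (20 uM final); incubate 6 hr, 37 C; add ThT (30 uM final); after 1 hr ambient, read FP.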
Tau ThT inhib: tau fibrillization inhibition (ThT binding); recombinant tau K18 P301L (four-repeat tau fragment), heparin-induced fibrillization, ThT fluorescence; P10636; Potency, µM (titrated, usually from 57.4 µM), for inactives: top-dose activity, negative = inhibition, usual class: inhibitors; 270,000 compounds, 2.1% hits; also: nearly all actives have a fitted effect of over 55% in size
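K18 P301L tau (15 uM + 0.24 uM Alexa 594-tagged), heparin 20 uM, NaOAc pH 7, 6 h 37 C; ThT 30 uM, 1 h RT, ex 450/em 510 nm.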
Starred values were filed as active, the others as inactive; u = inconclusive; x = no result shown; [ ] = another dose, or the depositor's remark. Unless noted, calls follow the shape of the dose curve; as a rule, active = well fitted curve in the direction sought with a large enough effect; inconclusive = small, poorly fitted or top-dose-only effect, or another doubt; inactive = no such curve, though single readings can be large; an effect the other way counts as inactive or inconclusive. Unless noted, % is scaled to controls: 0 for no effect and ±100 for the full control effect; potency is read from the fitted curve at half-maximal effect.

SMILES | GoLoco inh red | Tau fluor counter | JMJD2E inh | Tau fibril FP | Tau ThT inhib
O=C(/C=C/c1ccccc1)n1cnnc1SC/C=C/c1ccccc1 | -2% | -13% | 0% | u | 28µM*
CCN1CCN(c2cc(C)c3cc(NC(=O)c4cc(OC)c(OC)c(OC)c4)ccc3n2)CC1 | x | u | x | 12% | u
O=C(N/N=C/c1ccc(O)c(O)c1O)/C(=C/c1ccc([N+](=O)[O-])cc1)NC(=O)c1ccccc1 | 4% | u | 10µM* | 8.9µM* | 3.5µM*
Cc1ccc(Nc2nc(-c3ccncc3)nc3ccccc23)cc1 | 4% | -20% | u | -8% | -2%
CCOc1ccc(/C=C2/SC(=O)NC2=S)cc1 | 15% | u | -5% | -4% | 3.2µM*
COc1ccc(Nc2nc(-c3ccccc3)nc3ccccc23)cc1S(=O)(=O)N1CCOCC1 | 5% | 13µM*[quencher] | u | 25µM* | x
COc1cc(-c2nc3ccc(C)cn3c2Nc2ccc(Cl)cc2)ccc1O | x | 8.9µM*[quencher] | x | u | u
COc1ccc(N2CCN(CC(O)COC(C)(C)C)CC2)cc1 (stereo not drawn) | -10% | 0% | 25µM* | 10% | 4%
COC(=O)c1cccc(-n2c(CCC(=O)O)ccc2-c2cccs2)c1 | -2% | -16% | 25µM* | 2% | u
Cc1ccc(C(=O)NC(C#N)=C(Cl)Cl)cc1 | 2% | -10% | -24% | u | 25µM*
Cc1ccc(NC(=O)/C(=C\c2ccc([N+](=O)[O-])cc2)NC(=O)c2ccccc2)cc1 | 4% | -22% | -1% | 8% | -13%
Nc1nonc1C(=O)NCCN=Cc1cc(Cc2ccccc2)cc(Br)c1O | 2% | u | 1% | u | 28µM*
COc1ccc(C(c2c(C)n(C)n(-c3ccccc3)c2=O)c2c(C)n(C)n(-c3ccccc3)c2=O)cc1O | 6% | 13% | -6% | -1% | 14%
CC1CCN(c2nc(Cl)nc(Nc3ccc([N+](=O)[O-])cc3)n2)CC1 | 7% | 8.9µM*[quencher] | -3% | u | u
COc1ccc2c(CNCCc3ccc(SC)cc3)c(C(=O)O)n(Cc3ccc(F)cc3)c2c1 | x | -15% | x | -7% | -2%
COc1ccc(O)c(/C=N/NC(=O)CSc2nnc(C)n2-c2ccccc2)c1 | 13% | -7% | 22µM* | 8% | -9%
COc1cc2c(C#N)c(N3CCN(c4ccccc4OC)CC3)nc(N)c2c(N)n1 | 9% | 13µM*[quencher] | u | -10% | 18µM*
O=C(Nc1ccccc1)c1ccc(NCC2CCCO2)c([N+](=O)[O-])c1 (stereo not drawn) | -10% | -3% | 8% | -13% | 7%
CCOC(=O)c1cnc(SC2CCc3ccccc3C2=O)nc1N (stereo not drawn) | -4% | u | -6% | u | 28µM*
CCOc1ccc(Nc2nc3ccccc3n3nnnc23)cc1 | -2% | u | u | 10% | -16%
CCOC(=O)c1nnc(-c2ccccc2)nc1NC | -4% | -9% | -2% | -10% | -12%
CCOC(=O)c1c(C)[nH]c(C(=O)Cn2nnc(-c3ccccc3Cl)n2)c1C | 12% | -15% | -4% | -6% | -6%
CCOC(=O)c1sc2nc(C)cc(C)c2c1N | 3% | -7% | u | 6% | u
CCOc1ccc(C(=O)N/N=C/c2ccc(-c3ccc(S(=O)(=O)Nc4ncccn4)cc3)o2)cc1 | 30% | -19% | u | -1% | u
COC(=O)CCC(=O)OC1(C)C(=O)C=C2C=C(C3CC3)N(C3CCCC3)C=C2C1=O (stereo not drawn) | 4%[14.2 µM] | -7%[11.6 µM] | -14%[11.4 µM] | -5%[11.6 µM] | -8%[11.5 µM]
SMILES | GoLoco inh red | Tau fluor counter | JMJD2E inh | Tau fibril FP | Tau ThT inhib
CN(C)c1ccc(C(=O)Nc2nc3c(s2)CCCC3)cc1 | -2% | u | u | 5% | 7.9µM*
COc1cc(/C=C/c2nc(N)nc(-c3ccccc3O)n2)cc(OC)c1OC | 4% | u | -23% | u | -16%
COc1ccc(NC(=O)Cn2ccn(Cc3ccccc3)c(=O)c2=O)cc1Cl | x | -4% | x | -5% | u
Cc1[nH]n(-c2ccccc2)c(=O)c1C=Nc1ccc(S(=O)(=O)N=C(N)N)cc1 | -3% | -14% | -7% | -4% | x
CCOC(=O)c1cc(C(=O)OCC)c(=O)[nH]c1C | -11% | -18% | -1% | 3% | u
COc1ccc(-c2csc(Nc3ccc(C)cn3)n2)cc1 | -1% | -4% | -1% | -3%[2.34 µM] | -6%
CCOc1ccc(CNc2ccc(N3CCCC3)cc2)cc1 | -14% | u | 16µM* | u | 7.1µM*
Cc1cccc(OCC(=O)Nc2ccc3nc(Nc4cccc(Cl)c4)cc(C)c3c2)c1 | x | u | x | -7% | u
Cc1cccc(NC2=C(NCCO)C(=O)c3ccccc3C2=O)c1 | 7% | u | u | u | 25µM*
Oc1ccc(N=Nc2ccc3c(c2)OCCO3)c2cccnc12 | 11% | u | u | u | 2µM*
O=C(/C=C/Nc1ccccc1O)c1ccco1 | 2% | -26% | -20% | -7% | 13µM*
COc1cc(OC)c(NC(=O)C(C)n2c(=O)cc(-c3ccccc3)c3c(C)nn(C)c32)cc1Cl (stereo not drawn) | x | -19% | x | 4% | u
O=C(CCC(=O)N/N=C/c1ccc(Br)s1)NCc1ccccc1 | -2% | -9% | 7% | 1% | -3%
Cc1ncsc1C(=O)N1N=C2/C(=C/c3ccc(N4CCOCC4)cc3)CCCC2C1c1ccc(N2CCOCC2)cc1 (stereo not drawn) | 35% | -22% | -1% | 5% | 14µM*
COC(=O)c1cnc(NNS(=O)(=O)c2ccc(Cl)cc2)nc1C(F)(F)F | 9% | -7% | -3% | 0% | -8%
CCC(=O)N1CCc2cc(Br)cc(S(=O)(=O)N3CCC(C(=O)Nc4ccccc4CC)CC3)c21 | x | -12% | x | 0% | -5%
CCOC(=O)/C(=N\Nc1ccccc1Cl)N1CCN(C)CC1 | 6% | 1% | 8% | 7% | -1%
O=C1c2cccc(O)c2C(=O)c2c(O)cccc21 | -2% | u | -7% | -6% | u
C(=N\Nc1nc(-c2cccnc2)nc2ccccc12)/c1ccccc1 | 10% | u | u | -9% | -10%
Cc1[nH]c2ccccc2c1/C=N/Nc1nncn1N | 12% | u | u | -5% | 14µM*
NC(CCC(=O)N[C@@H](CS)C(=O)NCC(=O)O)C(=O)O (stereo partly drawn) | -5% | -18% | u | u | 32µM*
